An excerpt weighted towards active compounds, which were near 12% of everything screened.
JMJD2A Tudor: inhibitors of human JMJD2A Tudor domain | AlphaScreen JMJD2A-Tudor / H3K4me3 peptide binding | Potency, µM (series often up to 114 µM), without a hit: at the highest dose activity change, negative = inhibition, hits mostly inhibitors | O75164 | actives 4.4% (n = 390,000); further: on the % scale 0 is the no-effect control and ±100 the full control effect; nearly all actives have a fitted effect of over 50% in size
G9a block: G9a (human) methyltransferase inhibition | actives 8.8% (n = 350,000) | G9a H3K9 monomethylation, AlphaScreen, 2 h | Potency, µM (top dose mostly 102 µM), without a hit: top-dose activity, negative = inhibition, hits mostly inhibitors | Q96KQ7 | AID 504332; further: on the % scale 0 is the no-effect control and ±100 the full control effect; nearly all actives have a fitted effect of over 75% in size
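Using a bead-based AlphaScreen, monomethylated H3K9 product from 2 h room-temperature reactions (G9a 20 nM, peptide 500 nM, SAM 20 uM) was detected with 0.5 ug/mL rabbit anti-H3K9me1 antibody.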
BAZ2B block: blocks human BAZ2B. Q9UIF8. AlphaScreen BAZ2B-H3K14Ac peptide displacement. Potency, µM (highest dose often 114 µM), for inactives: at the highest dose activity change, negative = inhibition, usual class: inhibitors. actives 4.4% (n = 360,000). AID 504333; further: on the % scale 0 is the no-effect control and ±100 the full control effect; nearly all actives have a fitted effect of over 60% in size
Target sequence (Q9UIF8 whole entry, looked up): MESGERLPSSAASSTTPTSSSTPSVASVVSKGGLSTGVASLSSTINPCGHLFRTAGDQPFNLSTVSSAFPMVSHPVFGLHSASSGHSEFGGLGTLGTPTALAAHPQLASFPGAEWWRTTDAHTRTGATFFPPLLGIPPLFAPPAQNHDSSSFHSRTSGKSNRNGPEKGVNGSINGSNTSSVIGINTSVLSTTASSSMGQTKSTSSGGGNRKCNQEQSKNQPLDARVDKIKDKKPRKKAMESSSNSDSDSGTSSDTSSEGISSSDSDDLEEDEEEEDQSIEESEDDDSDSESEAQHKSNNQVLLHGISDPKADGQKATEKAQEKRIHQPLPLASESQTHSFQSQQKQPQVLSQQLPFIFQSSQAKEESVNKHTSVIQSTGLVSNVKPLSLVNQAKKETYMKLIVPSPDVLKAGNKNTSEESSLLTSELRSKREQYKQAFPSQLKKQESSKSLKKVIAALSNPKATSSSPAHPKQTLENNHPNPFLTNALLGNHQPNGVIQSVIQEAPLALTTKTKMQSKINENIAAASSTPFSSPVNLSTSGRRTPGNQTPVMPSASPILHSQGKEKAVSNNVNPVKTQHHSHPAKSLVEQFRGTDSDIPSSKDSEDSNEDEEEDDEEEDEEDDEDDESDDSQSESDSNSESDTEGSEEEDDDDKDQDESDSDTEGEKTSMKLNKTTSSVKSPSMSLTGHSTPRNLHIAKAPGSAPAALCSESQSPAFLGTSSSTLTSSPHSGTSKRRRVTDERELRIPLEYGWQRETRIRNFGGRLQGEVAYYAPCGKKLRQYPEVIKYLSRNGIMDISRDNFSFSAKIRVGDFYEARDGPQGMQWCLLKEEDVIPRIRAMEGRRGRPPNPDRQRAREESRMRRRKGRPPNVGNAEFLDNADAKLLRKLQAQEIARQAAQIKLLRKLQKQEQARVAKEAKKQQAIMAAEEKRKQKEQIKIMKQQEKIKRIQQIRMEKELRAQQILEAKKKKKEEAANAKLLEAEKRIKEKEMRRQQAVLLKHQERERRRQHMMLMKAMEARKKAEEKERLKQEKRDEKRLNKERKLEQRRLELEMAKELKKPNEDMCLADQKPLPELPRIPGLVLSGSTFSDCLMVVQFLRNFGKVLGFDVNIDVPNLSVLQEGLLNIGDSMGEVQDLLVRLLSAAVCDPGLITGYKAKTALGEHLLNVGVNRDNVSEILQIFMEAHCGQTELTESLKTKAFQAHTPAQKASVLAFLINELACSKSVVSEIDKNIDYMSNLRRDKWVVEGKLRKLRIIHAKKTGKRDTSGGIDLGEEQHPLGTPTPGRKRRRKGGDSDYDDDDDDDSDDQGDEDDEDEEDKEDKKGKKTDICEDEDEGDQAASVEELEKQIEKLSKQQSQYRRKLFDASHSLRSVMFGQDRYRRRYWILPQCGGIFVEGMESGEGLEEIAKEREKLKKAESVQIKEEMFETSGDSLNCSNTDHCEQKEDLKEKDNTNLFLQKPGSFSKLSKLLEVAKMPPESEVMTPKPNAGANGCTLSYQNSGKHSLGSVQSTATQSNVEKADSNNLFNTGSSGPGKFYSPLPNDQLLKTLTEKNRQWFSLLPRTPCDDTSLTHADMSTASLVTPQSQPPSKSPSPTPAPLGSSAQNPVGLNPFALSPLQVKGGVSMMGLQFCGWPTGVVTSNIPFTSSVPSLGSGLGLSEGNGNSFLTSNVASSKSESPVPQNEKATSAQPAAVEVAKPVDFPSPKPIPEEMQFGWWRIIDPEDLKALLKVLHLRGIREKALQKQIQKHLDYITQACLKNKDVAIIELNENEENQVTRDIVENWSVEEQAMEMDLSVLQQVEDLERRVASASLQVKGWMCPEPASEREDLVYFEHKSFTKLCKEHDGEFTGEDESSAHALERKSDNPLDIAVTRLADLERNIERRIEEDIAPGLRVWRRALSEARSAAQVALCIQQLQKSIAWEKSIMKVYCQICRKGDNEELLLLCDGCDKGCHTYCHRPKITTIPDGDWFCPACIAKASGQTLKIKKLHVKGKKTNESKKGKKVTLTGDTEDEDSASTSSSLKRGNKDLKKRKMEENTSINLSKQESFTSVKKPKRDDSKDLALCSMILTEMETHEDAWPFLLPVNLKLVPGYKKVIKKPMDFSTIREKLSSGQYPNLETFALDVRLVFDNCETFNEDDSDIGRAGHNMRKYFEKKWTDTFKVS
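Multi-concentration screen (max 110 uM) measuring displacement of acetylated histone H3 peptide from BAZ2B by AlphaScreen, using 50 nM protein, 50 nM peptide and 10 ug/mL streptavidin donor plus Ni-chelate acceptor beads.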
HP1b chromo inh: inhibitors of HP1-beta chromodomain binding to methylated histone tails; P83916; AlphaScreen HP1-beta / biotin-H3K9me3 peptide binding; Potency, µM (doses to about 114 µM), without a hit: at the top dose activity change, negative = inhibition, hits mostly inhibitors; actives 0.56% (n = 390,000); AID 540317; further: nearly all actives have a fitted effect of over 70% in size
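Compound inhibition of the preformed complex between 50 nM HP1-beta and 50 nM biotinylated H3K9me3 peptide was read by AlphaScreen. Buffer was PBS pH 7.4 with 0.01% Tween-20. Incubations ran 30 min at room temperature, with 10 ug/mL donor/acceptor beads.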
Sfp PPTase inh: blocks B. subtilis Sfp PPTase activity; Q9F4F7; Biochemical Sfp PPTase activity, qHTS; Potency, µM, inactives show largest response in the series, negative = inhibition, actives largely listed as inhibitors; actives 3.5% (n = 310,000);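 further: the enzyme is Sfp with the accession as filed and its product quenches rhodamine fluorescence; 0% = enzyme reaction without inhibitor and -100% = no enzyme wells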
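Compounds were incubated with enzyme (final 15 nM) for 15 min at room temperature before substrate addition started the reaction. Fluorescence at 525 nm excitation, 598 nm emission was recorded immediately and after 30 minutes.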
* hit, by the source's call; [ ] = remark or other dose. The call rests on the fitted dose curve; in most records, active means well fitted curve in the direction sought with a large enough effect; inconclusive means small, poorly fitted or top-dose-only effect, or another doubt; inactive means no such curve, though single readings can be large; an effect the other way counts as inactive or inconclusive. Potency means the concentration at half of the fitted maximal effect.

Cc1ccc(C)c(N2CCN(C(=O)C3CCN(C(=O)c4cc5sccc5n4C)CC3)CC2)c1 was read as JMJD2A Tudor inconclusive, G9a block inconclusive, BAZ2B block 25µM* and HP1b chromo inh -18%.
`Cc1cc(C)c(OCC(O)CN2CCN(c3ccccn3)CC2)c(C)c1` (centres undefined) gave JMJD2A Tudor 1%, G9a block inconclusive, BAZ2B block 56µM*, HP1b chromo inh 29% and Sfp PPTase inh 6%.
`COc1cc(C2C3=C(CC(C)(C)CC3=O)N(C)C3=C2C(=O)CC(C)(C)C3)cc(Br)c1O` gave JMJD2A Tudor -10%, G9a block 71µM*, BAZ2B block 12%, HP1b chromo inh 49% and Sfp PPTase inh -4%.
CCOc1cc(CNc2ccc(Br)cc2)cc(Br)c1OCC(=O)NC(C)(C)C was read as JMJD2A Tudor -9%, G9a block 1%[59 µM], BAZ2B block -10%, HP1b chromo inh 11% and Sfp PPTase inh 7%.
For Cc1ccc(NC(=O)C2CCN(c3ncnc4sc(C)c(C)c34)CC2)cc1S(=O)(=O)N(C)C the results were JMJD2A Tudor -14%, G9a block 14µM*, BAZ2B block -1% and HP1b chromo inh 7%.
`CC(=O)N1CCN(c2ccc(NC(=O)c3cccc(C)c3)cc2)CC1` gave JMJD2A Tudor -7%, BAZ2B block -5%, HP1b chromo inh 6% and Sfp PPTase inh 7%.
For O=C(O)c1cccc(Cn2c(Cl)c(/C=N/NC(=O)c3cccc(O)c3)sc2=O)c1 the results were JMJD2A Tudor -14%, G9a block 14%, BAZ2B block 1%, HP1b chromo inh 11% and Sfp PPTase inh 16%.
Screening O=C(CN1CCN(C(=O)c2ccco2)CC1)Nc1ccc2c(c1)OCCO2 returned JMJD2A Tudor -3%, G9a block 50µM*, BAZ2B block -27%, HP1b chromo inh 26% and Sfp PPTase inh 5%.
Screening CCNC(=O)Nc1cc(S(=O)(=O)Nc2ccc(OC)cc2)ccc1N1CCOCC1 returned JMJD2A Tudor -5%, G9a block 18%[2.33 µM], BAZ2B block 4% and HP1b chromo inh 42%.
`CCCCNC(=O)COc1ccccc1[N+](=O)[O-]` gave JMJD2A Tudor -11%, G9a block 12%[59 µM], BAZ2B block 1%, HP1b chromo inh 30% and Sfp PPTase inh 4%.
`CCCOc1ccc(C(=O)NC(=S)NNC(=O)c2c(-c3ccccc3)noc2C)cc1` gave JMJD2A Tudor inconclusive, BAZ2B block -3%, HP1b chromo inh -5% and Sfp PPTase inh 12%.
For O=C(Nc1ccc(C(=O)N2CCN(c3ccccn3)CC2)cc1)c1ccc(Br)o1 the results were JMJD2A Tudor -32%, G9a block 11%[2.33 µM], BAZ2B block inconclusive and HP1b chromo inh -1%.
Screening COc1ccc2c(C)cc(SCC(=O)Nc3cc(C(N)=O)cc(C(N)=O)c3)nc2c1 returned JMJD2A Tudor -17%, G9a block -31%, BAZ2B block inconclusive, HP1b chromo inh 38% and Sfp PPTase inh 45µM*.
Screening COc1ccc(CN(CCc2ccccc2)Cc2ccccc2)cc1OC returned JMJD2A Tudor 10µM*, G9a block inconclusive, BAZ2B block 79µM*, HP1b chromo inh inconclusive and Sfp PPTase inh -36%.
COc1cccc(NC(=O)c2cnc(SC)nc2C)c1 was read as JMJD2A Tudor -18%, G9a block 31%, BAZ2B block -2%, HP1b chromo inh 49% and Sfp PPTase inh 2%.
For CCOC(=O)N1CCC(NC(=O)CCCN2C(=O)CSc3ncccc32)CC1 the results were JMJD2A Tudor 0%, G9a block 14%[59 µM], BAZ2B block 1%, HP1b chromo inh 48% and Sfp PPTase inh 9%.
For COc1cccc(Nc2nc(C#N)nc(NC3CCCC3)n2)c1 the results were JMJD2A Tudor -3%.
`COc1cc(C2SC(C)C(=O)N2CCc2ccccc2)cc(OC)c1OC` (centres undefined) gave JMJD2A Tudor -7%, G9a block 50µM*, BAZ2B block -3%, HP1b chromo inh 31% and Sfp PPTase inh -6%.
For CCC1(c2ccccc2)NC(=O)N(CC(=O)N(C)Cc2ccccc2)C1=O (centres undefined) the results were JMJD2A Tudor -18%, G9a block 36%, BAZ2B block 1%, HP1b chromo inh -21% and Sfp PPTase inh 4%.
`COC(=O)C(C)Sc1nc2c(c(=O)n(C)c(=O)n2C)n1CCC(C)C` (centres undefined) gave JMJD2A Tudor 12%, G9a block 79µM*, BAZ2B block -2%, HP1b chromo inh 20% and Sfp PPTase inh -14%.
Screening Cc1ccc2occ(CN3CCN(Cc4ccccc4)CC3)c(=O)c2c1 returned G9a block 14%[0.501 µM], BAZ2B block inconclusive and Sfp PPTase inh -12%.
For CC1(C)CC(=O)c2cc(-c3nc(-c4ccc(F)cc4)cs3)c(=O)[nH]c2C1 the results were JMJD2A Tudor inconclusive, G9a block 1.3µM*, BAZ2B block 71µM* and HP1b chromo inh 34%.
`Cc1ccn2c(Nc3ccccc3)c(-c3c[nH]c4ccccc34)nc2c1` gave JMJD2A Tudor 22µM*, G9a block 8.9µM*, BAZ2B block 10µM* and HP1b chromo inh inconclusive.
Screening COc1ccc(-n2nc(C(=O)N3CCN(c4ccc(F)cc4)CC3)c3c4ccccc4n(C)c3c2=O)cc1 returned JMJD2A Tudor -1%, G9a block -1%[59 µM] and HP1b chromo inh 30%.
Screening O=C(CCN1CCCCCC1)Nc1cccc(F)c1 returned JMJD2A Tudor 0%, G9a block inconclusive, BAZ2B block -1%, HP1b chromo inh 12% and Sfp PPTase inh 11%.
Screening O=C(NC(Cc1ccccc1)c1nc2ccccc2[nH]1)C1CC(=O)N(c2ccc3c(c2)OCCO3)C1 (centres undefined) returned JMJD2A Tudor inconclusive, G9a block 13µM*, BAZ2B block inconclusive, HP1b chromo inh 35% and Sfp PPTase inh inconclusive.
Screening COc1cc(-n2nc(C)c3c2OC(N)=C(C#N)C3c2ccccc2)c(Cl)c(Br)c1O (centres undefined) returned JMJD2A Tudor -33%[11.4 µM], G9a block inconclusive, BAZ2B block 45µM*, HP1b chromo inh 45µM* and Sfp PPTase inh 7%.
`O=C(Nc1ccc(N2CCCCCC2)cc1)c1cccc(S(=O)(=O)N2CCOCC2)c1` gave JMJD2A Tudor 25µM*, G9a block 1.8µM*, BAZ2B block 32µM* and HP1b chromo inh -45%.
`CC(=O)C1=C(O)C(=O)N(Cc2ccco2)C1c1ccccc1` (centres undefined) gave JMJD2A Tudor inconclusive, G9a block 50µM*, BAZ2B block inconclusive, HP1b chromo inh 8% and Sfp PPTase inh 56µM*.

Assay outcomes deposited in PubChem by National Center for Advancing Translational Sciences (NCATS).
